PubChem BioAssay
Activity calls are given as the source filed them.

Experiments:
[1] = tested on: PRMT1 (protein arginine N-methyltransferase 1); experiment: small molecules binding arginine methyltransferase PRMT1 – biochemical, small-molecule microarray, 635 nm fluorescence, primary screen (AID 1088); conditions: higher = more signal;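 further: binding of Prmt1 protein to compounds spotted on small-molecule microarray slides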
[2] = growth effects on S. cerevisiae YJM789 – YJM789 clinical isolate, OD600, 24 h, basal, primary screen (AID 1089); conditions: higher = more signal, called active from +8 up or from −8 down;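 further: growth of clinical yeast isolate S. cerevisiae YJM 789 seeded 1000 cells per well; test concentration not given here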
[3] = S. pombe growth modifiers, basal conditions – strain 972, OD600, 24 h, no modulator, primary screen (AID 1090);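 further: basal condition with compound alone and no growth modifier present; test concentration not given here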; conditions: S. pombe 972 growth, higher = more signal, called active from +8 up or from −8 down
[4] = budding yeast growth modifiers under rapamycin – strain BY4716, OD600, 96 h, primary screen (AID 1091); further: test concentration not given here; conditions: S. cerevisiae BY4716 + rapamycin, higher = more signal, called active from +8 up or from −8 down
[5] = target: Torsin-1A-interacting protein 2 (Homo sapiens) (UniProt Q8NFQ8); experiment: small molecules binding lysate-expressed LULL1 – cell lysate, human LULL1 lysate, 635/667 nm fluorescence, primary screen (AID 1092); conditions: small-molecule microarray, hLULL1 lysate binding, 635 nm fluorescence; higher = more signal;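 further: probe is lysate of COS7 cells overexpressing human LULL1; score merges per-feature 667 nm fluorescence with signal-to-noise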
[6] = optical density change of DRC41 E. coli – strain DRC41, OD650, 24 h, E. coli filamentation project, primary screen (AID 1093);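 further: MC1000 strain lacking acrAB efflux and sulA so SOS filamentation is blocked; test concentration not given here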; conditions: E. coli DRC41 growth, higher = more signal, called active from +8 up or from −8 down
[7] = probe aLefty2 binding to arrayed compounds – biochemical, biotinylated probe, 635/667 nm fluorescence, primary screen (AID 1094); conditions: small-molecule microarray, higher = more signal;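 further: score merges spot fluorescence near 667 nm with spot signal-to-noise ratio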
[8] = tested on: Noggin (protein binding on small-molecule microarray); experiment: small molecules binding Noggin protein – biochemical, 635/667 nm fluorescence, primary screen (AID 1095); conditions: 635 nm fluorescence, higher = more signal;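 further: score merges 667 nm feature fluorescence with signal to noise over triplicate slides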
[9] = target: Neurogenic locus notch homolog protein 3 (Homo sapiens) (UniProt Q9UM47); experiment: small molecules binding NOTCH3 protein – biochemical, 635/667 nm fluorescence, primary screen (AID 1096); conditions: small-molecule microarray, 635 nm fluorescence, higher = more signal
[10] = probe aEGFR binding to arrayed compounds – biochemical, biotinylated probe, 635/667 nm fluorescence, primary screen (AID 1097); conditions: small-molecule microarray, higher = more signal;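 further: probe is a biotinylated anti-EGFR antibody binding compounds printed on slides; score combines fluorescence near 667 nm and signal to noise of each spot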
[11] = tested on: Plasmodium falciparum Sir2 (PF13_0152, Sir2A); experiment: Plasmodium falciparum Sir2A binding compounds – biochemical, small-molecule microarray, 635 nm fluorescence, primary screen (AID 1098); conditions: fluorescence 635 nm, higher = more signal;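 further: score merges spot fluorescence intensity with its signal-to-noise ratio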
[12] = probe aDKK1 binding to arrayed compounds – biochemical, biotinylated probe, 635/667 nm fluorescence, primary screen (AID 1099); conditions: small-molecule microarray, higher = more signal;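 further: score merges 667nm spot fluorescence with signal to noise across triplicate slides; reference of the scale not given here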
[13] = probe aCHRDL2 binding to arrayed compounds – biochemical, biotinylated probe, 635/667 nm fluorescence, primary screen (AID 1100); conditions: small-molecule microarray, higher = more signal
[14] = change in splice reporter luminescence, either direction, cell-based, HEK293, spliceosome inhibition project, primary screen (AID 1101); conditions: HEK293 splicing luciferase reporter, 24 h, higher = more signal, called active from +8 up or from −8 down;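 further: HEK293 cells carrying a splicing-competent luciferase reporter gene; test concentration not given here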
[15] = target: Fibroblast growth factor 10 (Homo sapiens) (UniProt O15520); experiment: compounds binding fibroblast growth factor 10 – biochemical, small-molecule microarray, 635 nm fluorescence, primary screen (AID 1102); conditions: FGF10 binding, fluorescence 635 nm, higher = more signal
[16] = tested on: glycogen synthase kinase-3 (GSK3A per assay name; protocol says GSK3B); experiment: compounds binding glycogen synthase kinase-3 – biochemical, small-molecule microarray, 635 nm fluorescence, GSK3A, primary screen (AID 1103); conditions: fluorescence 635 nm, higher = more signal; further: the record names both GSK3A and GSK3B
[17] = target: Epidermal growth factor receptor (Homo sapiens) (UniProt P00533); experiment: compounds binding epidermal growth factor receptor – biochemical, small-molecule microarray, 635 nm fluorescence, primary screen (AID 1104); conditions: EGFR binding, higher = more signal;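 further: score merges 667 nm emission intensity with spot signal to noise over triplicate slides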
[18] = target: Follistatin-related protein 3 (Homo sapiens) (UniProt O95633); experiment: compounds binding follistatin-related protein 3 – biochemical, small-molecule microarray, 635 nm fluorescence, primary screen (AID 1105); conditions: FSTL3 binding, higher = more signal;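 further: score merges emission near 667 nm and signal to noise per printed spot across three slides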
[19] = target: Dickkopf-related protein 1 (Homo sapiens) (UniProt O94907); experiment: small molecules binding DKK1 protein – biochemical, small-molecule microarray, 635 nm fluorescence scan, primary screen (AID 1106); conditions: higher = more signal;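 further: score merges emission near 667 nm with signal to noise over three replicate slides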
[20] = tested on: Inhibin beta A chain (activin A); experiment: small molecules binding activin A – biochemical, small-molecule microarray, 635 nm fluorescence scan, primary screen (AID 1107); conditions: INHBA, higher = more signal;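 further: mouse activin A protein probed at 4.33 µg/mL on printed slides; score merges bound-protein fluorescence near 667 nm with spot signal-to-noise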

Neurogenic locus notch homolog protein 3 (Homo sapiens), sequence (Q9UM47 whole entry, looked up): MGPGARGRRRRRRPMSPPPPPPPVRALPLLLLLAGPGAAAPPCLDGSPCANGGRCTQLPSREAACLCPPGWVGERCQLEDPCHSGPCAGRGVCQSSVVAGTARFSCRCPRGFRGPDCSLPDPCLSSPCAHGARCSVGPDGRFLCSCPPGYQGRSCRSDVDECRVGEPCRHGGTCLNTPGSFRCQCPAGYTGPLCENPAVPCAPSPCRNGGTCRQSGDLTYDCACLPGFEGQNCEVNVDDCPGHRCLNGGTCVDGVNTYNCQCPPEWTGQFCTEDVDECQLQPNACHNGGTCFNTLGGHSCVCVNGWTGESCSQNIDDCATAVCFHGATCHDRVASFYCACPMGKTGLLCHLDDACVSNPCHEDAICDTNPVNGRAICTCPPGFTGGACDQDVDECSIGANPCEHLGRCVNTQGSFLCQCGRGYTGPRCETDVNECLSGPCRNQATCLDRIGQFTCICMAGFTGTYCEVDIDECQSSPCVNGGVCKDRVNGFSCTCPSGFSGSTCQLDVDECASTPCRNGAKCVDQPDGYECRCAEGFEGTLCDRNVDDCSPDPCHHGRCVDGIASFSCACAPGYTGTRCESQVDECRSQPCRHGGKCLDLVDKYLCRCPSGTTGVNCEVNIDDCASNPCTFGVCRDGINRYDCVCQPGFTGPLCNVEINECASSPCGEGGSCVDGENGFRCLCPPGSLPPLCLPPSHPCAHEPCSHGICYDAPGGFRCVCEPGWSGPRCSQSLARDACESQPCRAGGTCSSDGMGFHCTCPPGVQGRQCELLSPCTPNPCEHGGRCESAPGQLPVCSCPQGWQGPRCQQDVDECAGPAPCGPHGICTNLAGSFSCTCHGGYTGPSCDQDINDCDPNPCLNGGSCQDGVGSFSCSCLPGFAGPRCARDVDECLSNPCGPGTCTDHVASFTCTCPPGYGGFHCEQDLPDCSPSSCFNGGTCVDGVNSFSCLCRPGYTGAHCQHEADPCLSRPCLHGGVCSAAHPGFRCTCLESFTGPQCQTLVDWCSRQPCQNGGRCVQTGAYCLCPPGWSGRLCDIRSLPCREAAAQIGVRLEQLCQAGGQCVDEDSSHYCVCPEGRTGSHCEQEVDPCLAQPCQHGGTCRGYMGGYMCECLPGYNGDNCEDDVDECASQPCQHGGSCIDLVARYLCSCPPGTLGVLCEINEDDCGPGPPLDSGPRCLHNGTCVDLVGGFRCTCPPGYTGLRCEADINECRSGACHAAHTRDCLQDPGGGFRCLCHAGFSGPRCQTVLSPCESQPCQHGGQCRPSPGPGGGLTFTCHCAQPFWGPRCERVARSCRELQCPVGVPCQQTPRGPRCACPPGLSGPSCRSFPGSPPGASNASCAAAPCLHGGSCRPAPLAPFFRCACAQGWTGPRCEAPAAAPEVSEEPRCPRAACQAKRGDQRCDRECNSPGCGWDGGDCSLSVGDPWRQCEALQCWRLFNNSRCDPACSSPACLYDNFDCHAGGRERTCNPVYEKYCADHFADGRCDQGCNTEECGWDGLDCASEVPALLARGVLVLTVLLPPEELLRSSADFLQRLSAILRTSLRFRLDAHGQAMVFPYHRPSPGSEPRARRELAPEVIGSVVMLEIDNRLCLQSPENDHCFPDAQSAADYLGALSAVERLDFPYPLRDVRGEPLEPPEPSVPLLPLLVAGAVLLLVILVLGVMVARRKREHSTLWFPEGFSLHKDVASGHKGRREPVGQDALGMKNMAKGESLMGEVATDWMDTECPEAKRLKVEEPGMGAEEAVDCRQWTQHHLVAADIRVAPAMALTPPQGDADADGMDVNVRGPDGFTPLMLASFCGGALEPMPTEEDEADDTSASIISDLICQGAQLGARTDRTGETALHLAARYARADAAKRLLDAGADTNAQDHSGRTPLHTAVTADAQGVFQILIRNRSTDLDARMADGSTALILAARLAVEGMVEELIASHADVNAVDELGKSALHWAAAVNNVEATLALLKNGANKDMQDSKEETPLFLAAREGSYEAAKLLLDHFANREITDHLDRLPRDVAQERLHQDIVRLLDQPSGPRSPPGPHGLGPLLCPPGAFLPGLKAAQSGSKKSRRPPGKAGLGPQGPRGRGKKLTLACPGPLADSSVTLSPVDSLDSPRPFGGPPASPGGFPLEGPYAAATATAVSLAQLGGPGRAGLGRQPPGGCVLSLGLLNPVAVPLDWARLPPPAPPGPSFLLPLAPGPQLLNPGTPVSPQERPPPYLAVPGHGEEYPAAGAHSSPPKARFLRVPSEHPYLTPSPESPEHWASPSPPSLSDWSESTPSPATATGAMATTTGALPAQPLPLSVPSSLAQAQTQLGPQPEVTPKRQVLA
Follistatin-related protein 3 (Homo sapiens), sequence (O95633 whole entry, looked up): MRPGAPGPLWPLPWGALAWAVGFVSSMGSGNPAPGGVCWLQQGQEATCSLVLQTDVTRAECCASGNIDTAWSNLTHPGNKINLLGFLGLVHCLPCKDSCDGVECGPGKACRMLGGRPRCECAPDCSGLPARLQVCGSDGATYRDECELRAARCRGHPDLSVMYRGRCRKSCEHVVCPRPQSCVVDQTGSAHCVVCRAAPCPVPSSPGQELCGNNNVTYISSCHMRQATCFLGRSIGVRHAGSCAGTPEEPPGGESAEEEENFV
Dickkopf-related protein 1 (Homo sapiens), sequence (O94907 whole entry, looked up): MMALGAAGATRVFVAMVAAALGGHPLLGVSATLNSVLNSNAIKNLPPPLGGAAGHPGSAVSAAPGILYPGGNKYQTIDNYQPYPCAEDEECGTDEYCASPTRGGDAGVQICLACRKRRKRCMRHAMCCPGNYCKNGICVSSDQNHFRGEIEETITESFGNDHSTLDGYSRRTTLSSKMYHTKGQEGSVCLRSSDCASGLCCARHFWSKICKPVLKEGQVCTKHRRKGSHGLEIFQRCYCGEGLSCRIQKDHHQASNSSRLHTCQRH
Torsin-1A-interacting protein 2 (Homo sapiens), sequence (Q8NFQ8 whole entry, looked up): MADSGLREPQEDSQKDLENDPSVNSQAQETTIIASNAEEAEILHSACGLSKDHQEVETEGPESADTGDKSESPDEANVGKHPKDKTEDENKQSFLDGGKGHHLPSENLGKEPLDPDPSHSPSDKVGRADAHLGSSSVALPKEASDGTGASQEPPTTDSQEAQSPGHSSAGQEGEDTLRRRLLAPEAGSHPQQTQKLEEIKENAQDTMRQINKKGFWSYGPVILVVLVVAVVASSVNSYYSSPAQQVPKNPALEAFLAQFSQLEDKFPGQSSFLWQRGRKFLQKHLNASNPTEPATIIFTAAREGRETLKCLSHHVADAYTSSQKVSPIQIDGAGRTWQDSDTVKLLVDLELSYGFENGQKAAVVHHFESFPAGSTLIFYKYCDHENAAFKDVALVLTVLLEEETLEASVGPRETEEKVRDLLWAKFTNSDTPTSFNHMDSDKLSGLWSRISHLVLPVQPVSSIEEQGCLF
Fibroblast growth factor 10 (Homo sapiens), sequence (O15520 whole entry, looked up): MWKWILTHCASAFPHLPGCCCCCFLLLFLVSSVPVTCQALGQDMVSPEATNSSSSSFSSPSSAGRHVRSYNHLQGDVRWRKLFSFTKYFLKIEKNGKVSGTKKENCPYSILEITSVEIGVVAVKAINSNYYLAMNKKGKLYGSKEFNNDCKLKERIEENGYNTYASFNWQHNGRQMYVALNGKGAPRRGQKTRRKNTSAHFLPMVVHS
Epidermal growth factor receptor (Homo sapiens), sequence (P00533 whole entry, looked up): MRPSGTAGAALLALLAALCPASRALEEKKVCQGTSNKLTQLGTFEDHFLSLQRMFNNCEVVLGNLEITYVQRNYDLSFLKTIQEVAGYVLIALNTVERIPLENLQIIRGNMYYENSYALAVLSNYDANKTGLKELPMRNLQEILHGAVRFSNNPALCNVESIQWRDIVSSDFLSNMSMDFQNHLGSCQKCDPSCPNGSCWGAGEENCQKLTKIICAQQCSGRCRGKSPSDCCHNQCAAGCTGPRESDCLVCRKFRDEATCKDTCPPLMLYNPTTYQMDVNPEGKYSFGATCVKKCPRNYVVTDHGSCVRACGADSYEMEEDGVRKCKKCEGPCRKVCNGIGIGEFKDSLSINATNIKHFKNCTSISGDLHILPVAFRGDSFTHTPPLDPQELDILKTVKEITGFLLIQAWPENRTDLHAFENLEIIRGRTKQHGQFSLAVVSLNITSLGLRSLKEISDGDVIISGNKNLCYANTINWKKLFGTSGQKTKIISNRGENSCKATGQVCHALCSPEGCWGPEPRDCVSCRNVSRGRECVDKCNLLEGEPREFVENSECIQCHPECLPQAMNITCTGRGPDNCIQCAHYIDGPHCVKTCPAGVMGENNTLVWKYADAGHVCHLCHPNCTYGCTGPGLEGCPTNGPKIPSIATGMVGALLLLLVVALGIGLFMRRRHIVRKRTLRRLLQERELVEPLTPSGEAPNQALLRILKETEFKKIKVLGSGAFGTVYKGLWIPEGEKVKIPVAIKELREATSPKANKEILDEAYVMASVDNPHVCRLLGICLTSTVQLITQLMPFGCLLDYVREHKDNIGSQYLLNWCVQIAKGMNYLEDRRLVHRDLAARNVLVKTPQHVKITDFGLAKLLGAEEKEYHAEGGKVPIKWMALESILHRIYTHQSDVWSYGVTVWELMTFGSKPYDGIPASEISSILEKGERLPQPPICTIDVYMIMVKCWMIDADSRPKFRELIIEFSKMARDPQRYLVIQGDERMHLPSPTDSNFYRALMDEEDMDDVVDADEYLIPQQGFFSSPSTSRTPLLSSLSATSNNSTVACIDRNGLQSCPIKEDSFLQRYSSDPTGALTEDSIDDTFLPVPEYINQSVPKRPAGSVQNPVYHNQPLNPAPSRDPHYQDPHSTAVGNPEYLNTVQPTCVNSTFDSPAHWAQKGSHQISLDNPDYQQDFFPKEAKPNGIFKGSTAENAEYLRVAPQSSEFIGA

COC(=O)C1=CC(CCCO)=CC(c2cccs2)N(C)C=C1C(=O)OC (stereo not given)
composite z-score [1]: 0.0782
z-score [2]: 0.112 (inactive)
z-score [3]: 0.009 (inactive)
z-score [4]: 0.241 (inactive)
composite z-score [5]: 1.6
z-score [6]: 0.39 (inactive)
composite z-score [7]: 0.0099
composite z-score [8]: -0.561
composite z-score [9]: 0.275
composite z-score [10]: -0.0034
composite z-score [11]: 1.52
composite z-score [12]: 0.122
composite z-score [13]: 0.187
z-score [14]: 0.844 (inactive)
composite z-score [15]: -0.604
composite z-score [16]: -1.39
composite z-score [17]: -0.904
composite z-score [18]: 0.0507
composite z-score [19]: -0.442
composite z-score [20]: 0.788

COc1ccc([Si](C)(C)[C@H]2[C@H](CC(=O)N3CCC[C@H]3CO)O[C@@]3(C(=O)N(Cc4ccc(N5CCOC5=O)cc4)c4ccccc43)[C@@H]2C)cc1
composite z-score [1]: 1.56
z-score [2]: -0.546 (inactive)
z-score [3]: 0.0871 (inactive)
z-score [4]: -0.38 (inactive)
composite z-score [5]: 2.31
z-score [6]: 1.08 (inactive)
composite z-score [7]: -0.0063
composite z-score [8]: 1.32
composite z-score [9]: 1.11
composite z-score [10]: -0.0409
composite z-score [11]: 1.08
composite z-score [12]: -0.214
composite z-score [13]: -0.246
z-score [14]: 0.467 (inactive)
composite z-score [15]: 1.22
composite z-score [16]: 1.14
composite z-score [17]: 0.737
composite z-score [18]: 1.06
composite z-score [19]: 0.672
composite z-score [20]: 0.378

[N-]=[N+]=NCc1ccccc1C[C@@]1(C(N)=O)N=C(c2ccc(OCCCO)cc2)O[C@@H]1c1ccccc1
composite z-score [1]: 1.56
z-score [2]: -0.144 (inactive)
z-score [3]: 0.0313 (inactive)
z-score [4]: 13.3 (active)
composite z-score [5]: 3.59
z-score [6]: -0.412 (inactive)
composite z-score [7]: 0.149
composite z-score [8]: -0.734
composite z-score [9]: -0.15
composite z-score [10]: -0.108
composite z-score [11]: 1.15
composite z-score [12]: 0.67
composite z-score [13]: 1.04
z-score [14]: -1.01 (inactive)
composite z-score [15]: 0.001
composite z-score [16]: -0.238
composite z-score [17]: -0.892
composite z-score [18]: -0.443
composite z-score [19]: -1.38
composite z-score [20]: 0.389

C=CC[C@@]1(C(=O)NCCCOC)N=C(c2ccc(OCCCO)cc2)O[C@@H]1c1ccccc1N=[N+]=[N-]
composite z-score [1]: 1.14
z-score [2]: 0.339 (inactive)
z-score [3]: 0.561 (inactive)
z-score [4]: -0.441 (inactive)
composite z-score [5]: 3.09
z-score [6]: 1.24 (inactive)
composite z-score [7]: 0.085
composite z-score [8]: 0.794
composite z-score [9]: 0.681
composite z-score [10]: -0.019
composite z-score [11]: 0.826
composite z-score [12]: 0.648
composite z-score [13]: 0.999
z-score [14]: 0.0875 (inactive)
composite z-score [15]: 0.919
composite z-score [16]: 0.595
composite z-score [17]: -0.276
composite z-score [18]: 0.45
composite z-score [19]: -0.178
composite z-score [20]: 0.961

CC(C)C(CO)N1C(=O)[C@@H]2C3C(=O)OCCC/C=C\[C@H]3OC23C=CCN(Cn2nnc4ccccc42)C(=O)[C@@H]13 (stereo not given in full)
composite z-score [1]: 0.828
z-score [2]: 0.0005 (inactive)
z-score [3]: -0.299 (inactive)
z-score [4]: 0.0668 (inactive)
composite z-score [5]: 3.72
z-score [6]: 0.167 (inactive)
composite z-score [7]: -0.159
composite z-score [8]: -0.421
composite z-score [9]: 0.144
composite z-score [10]: -0.268
composite z-score [11]: 0.192
composite z-score [12]: -0.0842
composite z-score [13]: 0.543
z-score [14]: 0.323 (inactive)
composite z-score [15]: -0.727
composite z-score [16]: -0.2
composite z-score [17]: -0.636
composite z-score [18]: -0.359
composite z-score [19]: -1.13
composite z-score [20]: 0.223

CN(C)CCCCCCNC(=O)[C@@H]1C[C@@H]2C(=O)N3CCC[C@H]3C(=O)N2[C@@H]1c1cccc(OCCO)c1
composite z-score [1]: 1.54
z-score [2]: 0.108 (inactive)
z-score [3]: -0.177 (inactive)
z-score [4]: 1.04 (inactive)
composite z-score [5]: 1.66
z-score [6]: -0.395 (inactive)
composite z-score [7]: -0.0664
composite z-score [8]: 1.54
composite z-score [9]: 1.06
composite z-score [10]: 0.193
composite z-score [11]: 1.35
composite z-score [12]: -0.0718
composite z-score [13]: 0.481
z-score [14]: 0.134 (inactive)
composite z-score [15]: 0.92
composite z-score [16]: 1.33
composite z-score [17]: 1.11
composite z-score [18]: 1.49
composite z-score [19]: 1.81
composite z-score [20]: 0.749

C=CC[C@@]1(C(=O)NCCCOC)N=C(c2ccc(OCCCO)cc2)O[C@@H]1c1ccccc1
composite z-score [1]: 1.24
z-score [2]: -3.84 (inactive)
z-score [3]: -1.61 (inactive)
z-score [4]: -0.725 (inactive)
composite z-score [5]: 3.37
z-score [6]: 0.734 (inactive)
composite z-score [7]: 0.211
composite z-score [8]: 0.0729
composite z-score [9]: -0.741
composite z-score [10]: 0.0353
composite z-score [11]: 1.7
composite z-score [12]: 2.31
composite z-score [13]: 1.36
z-score [14]: -1.39 (inactive)
composite z-score [15]: 0.311
composite z-score [16]: 0.326
composite z-score [17]: -0.848
composite z-score [18]: -0.439
composite z-score [19]: -0.666
composite z-score [20]: 0.923

CN(C)C(=O)[C@]1(Cc2ccccc2CN=[N+]=[N-])N=C(c2ccc(OCCCO)cc2)O[C@@H]1c1ccccc1
composite z-score [1]: 1.57
z-score [2]: -0.545 (inactive)
z-score [3]: -1.07 (inactive)
z-score [4]: 20.8 (active)
composite z-score [5]: 3.29
z-score [6]: -0.915 (inactive)
composite z-score [7]: -0.0352
composite z-score [8]: 0.104
composite z-score [9]: 0.439
composite z-score [10]: 0.0958
composite z-score [11]: 1.19
composite z-score [12]: 0.161
composite z-score [13]: 0.821
z-score [14]: -1.45 (inactive)
composite z-score [15]: 0.647
composite z-score [16]: 0.497
composite z-score [17]: -0.19
composite z-score [18]: -0.202
composite z-score [19]: -0.147
composite z-score [20]: 1.29

CO[C@H]1O[C@H](CO)[C@@H](OC(=O)CCc2ccccc2)[C@@H]2OC(=O)[C@@H](Cc3ccccc3)C/C=C/C[C@H](Cc3ccccc3)C(=O)O[C@@H]12
composite z-score [1]: 1.35
z-score [2]: -0.0668 (inactive)
z-score [3]: 0.0286 (inactive)
z-score [4]: 5.61 (inactive)
composite z-score [5]: 1.25
z-score [6]: 0.241 (inactive)
composite z-score [7]: -0.119
composite z-score [8]: 0.435
composite z-score [9]: 0.922
composite z-score [10]: -0.067
composite z-score [11]: 0.228
composite z-score [12]: 0.253
composite z-score [13]: 0.585
z-score [14]: -1.57 (inactive)
composite z-score [15]: 0.469
composite z-score [16]: 0.714
composite z-score [17]: -0.199
composite z-score [18]: 1.11
composite z-score [19]: 0.46
composite z-score [20]: 0.925

COCCOC(=O)N1C(=O)[C@@]2(c3cc(C#CCCO)ccc31)[C@H](c1ccc(OCCO)cc1)N1[C@H](c3ccccc3)[C@H](c3ccccc3)OC(=O)[C@H]1[C@@H]2C(=O)Nc1nc2ccccc2s1
composite z-score [1]: 1.42
z-score [2]: 1.61 (inactive)
z-score [3]: 1.26 (inactive)
z-score [4]: 2.48 (inactive)
composite z-score [5]: 1.26
z-score [6]: 0.235 (inactive)
composite z-score [7]: 0.151
composite z-score [8]: 1.13
composite z-score [9]: 1.08
composite z-score [10]: 0.197
composite z-score [11]: 0.755
composite z-score [12]: 0.901
composite z-score [13]: 0.771
z-score [14]: 1.06 (inactive)
composite z-score [15]: 0.898
composite z-score [16]: 1.29
composite z-score [17]: 0.27
composite z-score [18]: 1.24
composite z-score [19]: 0.87
composite z-score [20]: 0.854
